Only some compounds are listed: those with a hit (about 4.4% of all), similar ones and a draw of the others.
p53ts 39C tox – cytotoxicity in p53ts cells at nonpermissive temperature; H1299-p53A138V viability at 39C, ATP luminescence, 24 h; Potency, µM (titrated, usually from 46.1 µM), for inactives: at the top dose activity change, negative = cell killing, usual class: cytotoxic; 130,000 compounds, 1.5% hits; also: nearly all actives have a fitted effect of over 55% in size
p53ts 32C kill – kills p53ts cells at the permissive temperature; H1299-p53A138V at 32C, ATP luminescence viability, 24 h; Potency, µM (top dose mostly 46.1 µM), for inactives: top-dose activity change, negative = cytotoxicity, most hits filed as cytotoxic; 130,000 compounds, 0.93% hits;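 also: 0% = DMSO and -100% = full killing by reference compound; nearly all actives have a fitted effect of over 55% in size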
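ATP-content luminescence (ATPlite) read-out after 24 h compound exposure at 32C in H1299-p53A138V cells (600/well). Tested up to 46 uM. Normalized to DMSO (0%) and 100 uM tamoxifen (100% killing); Hill-fit AC50.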
HPGD block – HPGD (human) dehydrogenase inhibition | P15428 | purified HPGD, NADH fluorescence kinetic, PGE2 substrate | Potency, µM, for inactives: top-dose activity change, negative = inhibition, most hits filed as inhibitors | 150,000 compounds, 4.3% hits | AID 894; active = well fitted inhibition curve with a large enough effect, not every such curve was filed as active; inconclusive = small, poorly fitted or top-dose-only effect, or another doubt; inactive = no such curve, though single readings can be large or run the other way
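20 nM HPGD preincubated 15 min at room temperature with compound in 50 mM Tris-HCl pH 8, 0.01% Tween 20. Started with 1 mM NAD+ and 30 uM prostaglandin E2; NADH fluorescence (360/450 nm) read 5 times over 30-s intervals, last minus first.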
ALOX12 inhib – inhibitors of human 12-lipoxygenase (ALOX12); P18054; purified 12-hLO, xylenol orange hydroperoxide absorbance; Potency, µM (highest dose often 57.1 µM), inactives show at the highest dose activity change, negative = inhibition, usual class: inhibitors; 150,000 compounds, 0.12% hits; AID 1452; also: nearly all actives have a fitted effect of over 55% in size
Target sequence (P18054 whole entry, looked up): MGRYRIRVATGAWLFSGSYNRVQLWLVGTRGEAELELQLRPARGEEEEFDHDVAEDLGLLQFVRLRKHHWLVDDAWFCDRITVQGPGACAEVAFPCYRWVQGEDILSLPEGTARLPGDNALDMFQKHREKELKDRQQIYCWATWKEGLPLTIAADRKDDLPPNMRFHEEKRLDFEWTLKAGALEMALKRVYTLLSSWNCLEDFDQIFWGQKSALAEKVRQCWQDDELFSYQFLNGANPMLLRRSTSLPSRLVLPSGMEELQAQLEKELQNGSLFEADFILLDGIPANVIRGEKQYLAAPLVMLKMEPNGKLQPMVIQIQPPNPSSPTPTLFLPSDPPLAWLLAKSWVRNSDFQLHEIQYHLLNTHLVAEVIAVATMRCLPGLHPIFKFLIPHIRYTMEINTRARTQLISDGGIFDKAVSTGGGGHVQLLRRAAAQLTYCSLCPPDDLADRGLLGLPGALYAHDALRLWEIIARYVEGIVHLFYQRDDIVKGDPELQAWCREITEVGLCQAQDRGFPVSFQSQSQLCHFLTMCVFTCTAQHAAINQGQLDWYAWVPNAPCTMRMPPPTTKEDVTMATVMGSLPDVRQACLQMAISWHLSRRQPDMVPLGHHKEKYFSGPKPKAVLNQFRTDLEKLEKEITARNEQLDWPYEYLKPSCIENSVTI
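Lipoxygenase turnover measured by absorbance at 573 and 405 nm after Fe-XO development. Human 12hLO 150 nM, arachidonate 40 uM, pH 7.0 Hepes buffer with detergent; 15 min compound preincubation, 30 min reaction.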
Starred values were filed as active, the others as inactive; u = inconclusive; x = no result shown; [ ] = remark or other dose. Unless noted, calls follow the shape of the dose curve; as a rule, active = well fitted curve in the direction sought with a large enough effect; inconclusive = small, poorly fitted or top-dose-only effect, or another doubt; inactive = no such curve, though single readings can be large; an effect the other way counts as inactive or inconclusive. Unless noted, % is scaled to controls: 0 for no effect and ±100 for the full control effect; potency is read from the fitted curve at half-maximal effect.

SMILES	p53ts 39C tox	p53ts 32C kill	HPGD block	ALOX12 inhib
CCCC(C)NC(=O)c1cc(C(=O)OC)cc([N+](=O)[O-])c1 (stereo unspecified)	x	x	-3.9%	-0.2%
COc1cccc(OC(=O)CSc2nnc(-c3ccc4c(c3)OCO4)o2)c1	14.5%	10.9%	x	x
Cc1ccc(O)c(C(=O)c2cnc3c(c2)COc2ccccc2-3)c1	u	-6.4%	12.6µM*	0.7%
Cc1cccc(-c2nc3scc(CCNC(=O)c4ccccc4Cl)n3n2)c1	-4.4%	-9.6%	x	x
O=C(Nc1ccc2oc(-c3cccc4c(Br)cccc34)nc2c1)c1cccc(Cl)c1	0.1%	1.4%	x	x
CC1CCn2c(nc3cc(C(=O)NCCc4ccccc4)ccc32)C1 (stereo unspecified)	u	15.8µM*	x	x
Clc1cccc(-n2ncc3c(NC4CCCCC4)ncnc32)c1	12.6µM*	u	x	x
CCC(CC)C(=O)Nc1nc2c(s1)CC(C)CC2 (stereo unspecified)	-5.1%	0.1%	x	x
CCCCN(C)S(=O)(=O)c1ccc(C(=O)Nc2nnc(CSC)o2)cc1	10µM*	-21.1%	-13.7%	-21.9%
Cc1ccccc1-c1nc2sc3c(c2c(=O)o1)CCC3	29.4%	-7.8%	15.8µM*	0.4%
COc1ccccc1CNC(=O)Cc1c(C)c2c(cc(C)c3c(C)coc32)oc1=O	-8.3%	11.2%	x	x
COc1ccc(-n2c(CC3C(=O)Nc4ccc(C)cc43)nc3ccccc3c2=O)cc1 (stereo unspecified)	-14.1%	13.8%	x	x
FC(F)(F)c1cc(-c2ccco2)nc(NCc2ccco2)n1	-7.6%	2.6%	-4.6%	-9.3%
O=C(CN1CCSCC1)N/N=C/c1ccccc1F	x	x	-22.7%	-5.5%
COc1ccc2nc(NC(=O)c3cc(=O)c4ccccc4o3)sc2c1	10µM*	u	x	x
CCCC(OC(=O)CN1C(=O)COc2ccccc21)C(=O)NC1CCCC1 (stereo unspecified)	-4.3%	0.9%	28.2µM*	0.5%
Cc1ccc(C2=C(Cl)C(=O)C(c3ccc(C)cc3)=C(Cl)C2=O)cc1	12.9%[9.22 µM]	6.4%[9.22 µM]	2.24µM*	-6.6%[11.4 µM]
CC1CCN(C(=O)CSc2c3c(nc4cc(Cl)ccc24)CCCC3)CC1	15.8µM*	-27.8%	x	x
O=c1[nH]c(SCc2c(Cl)c(Cl)c(Cl)c(Cl)c2Cl)nc(=S)[nH]1	-1.0%[9.22 µM]	-15.4%[9.22 µM]	3.98µM*	-16.5%[11.4 µM]
COc1ccc(-c2cc(C(=O)N3CCc4ccccc4C3)no2)cc1OC	-10.3%	8.8%	11.2µM*	-12.3%
COc1ccc2c(c1)CC/C(=C\Nc1ccc3c(c1)OCO3)C2=O	x	x	-29.8%	u
CC(C)(C)OC(=O)NCCc1nnc(S(=O)(=O)Cc2ccc(Cl)cc2Cl)o1	u	-12.5%	2.51µM*	-0.8%
O=C(Oc1ccccc1)c1ccc2nsnc2c1	11.9%	-7.6%	-5.5%	-2.0%
COc1cc(-c2nnc(Sc3ccc(C(F)(F)F)cc3[N+](=O)[O-])o2)cc(OC)c1OC	x	x	-11.9%	8.6%
CC(C)(C)c1ccc(C(=O)Nc2nnc3n2CCS3)cc1	12.6µM*	u	x	x
SMILES	p53ts 39C tox	p53ts 32C kill	HPGD block	ALOX12 inhib
CCN(CC)C(C)CN1c2ccccc2Sc2ccccc21 (stereo unspecified)	25.1µM*	-18.8%	u	12.6µM*
CNc1ccccc(C(=O)/C=C/c2ccccc2OC)c1=O	x	x	12.6µM*	-7.8%
O=C(COC(=O)CCC(=O)c1ccc2c(c1)OCCO2)NCc1ccc2c(c1)OCO2	0.3%	-9.0%	-11.2%	-5.4%
O=C(CSc1n[nH]c(-c2cc(Cl)ccc2Cl)n1)NCCN1C(=O)CSC1=O	x	x	15.8µM*	-0.1%
Cc1ccc(NC(=O)c2cc(S(=O)(=O)NC3CCCCCC3)ccc2F)cc1F	-21.8%	u	x	x
CCN=c1scc(-c2ccco2)n1/N=C/c1ccc(O)cc1	x	x	u	-13.7%
COc1ccccc1-c1ccc(Nc2ccc(C(=O)N3CCOCC3)cc2)nn1	4.7%	-0.9%	7.94µM*	0.0%
Cc1cc(C)cc(C(=O)NCC(c2ccc(N(C)C)cc2)N2CCCC2)c1 (stereo unspecified)	u	-11.6%	x	x
CCc1ccc(NC(=O)CN(Cc2ccccc2)S(=O)(=O)c2ccc3nc(C)sc3c2)cc1	-11.7%	-5.6%	x	x
O=C(CNC(=O)c1ccccc1)OCC(=O)N1c2ccccc2Sc2ccccc21	x	x	-18.9%	-0.7%

Screens from PubChem BioAssay.
